Results taken from PubChem BioAssay AID624330 (Southern Research Specialized Biocontainment Screening …, 2012).
Screen size: about 340,000 compounds; about 2,100 (0.62%) were called active.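 Rule for the calls: active = first-screen hits whose inhibition reached a set limit at any dose in the follow-up dose series; inconclusive = inhibition above the set first-screen limit but never retested; inactive = the rest.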 A selection follows. Potency and affinity values are given separately.

target: Rac GTPase-activating protein 1 (Homo sapiens) (UniProt Q9H0H5); test: MgcRacGAP GTPase-activating activity inhibitors, confirmation, biochemical, ADP Hunter fluorescence, primary and confirmatory (AID 624330); details: MgcRacGAP-stimulated Rac1 GTP hydrolysis, at 30 µM, hits give high values, GST-tagged Rac1 F28L mutant substrate;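 note: fluorescence reports GDP produced by GAP-driven GTP hydrolysis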
Sequence (Q9H0H5 whole entry, looked up): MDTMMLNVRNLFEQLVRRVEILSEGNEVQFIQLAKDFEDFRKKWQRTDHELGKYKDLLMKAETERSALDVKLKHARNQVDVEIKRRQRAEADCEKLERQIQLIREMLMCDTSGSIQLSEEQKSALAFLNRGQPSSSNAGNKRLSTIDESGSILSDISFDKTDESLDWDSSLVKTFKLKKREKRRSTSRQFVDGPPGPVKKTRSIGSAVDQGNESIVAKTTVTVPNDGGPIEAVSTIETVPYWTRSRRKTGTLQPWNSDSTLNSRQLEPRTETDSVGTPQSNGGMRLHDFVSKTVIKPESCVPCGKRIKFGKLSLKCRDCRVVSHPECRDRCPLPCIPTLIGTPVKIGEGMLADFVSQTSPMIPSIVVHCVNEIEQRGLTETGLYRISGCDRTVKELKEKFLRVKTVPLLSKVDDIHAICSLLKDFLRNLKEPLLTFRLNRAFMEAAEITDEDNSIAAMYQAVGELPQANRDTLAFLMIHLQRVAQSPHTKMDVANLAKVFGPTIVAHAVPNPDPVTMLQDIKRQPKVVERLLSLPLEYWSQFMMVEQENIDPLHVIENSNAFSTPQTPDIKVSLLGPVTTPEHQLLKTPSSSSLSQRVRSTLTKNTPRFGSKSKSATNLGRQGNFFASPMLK

inhibition, inactive:
COc1cccc(CNC(=O)CCS(=O)(=O)c2ccc3c(c2)NC(=O)CO3)c1 12.4%, CCCn1c(SCC(=O)NNC(=O)c2ccccc2)nnc1-c1cccnc1 12.3%, COc1ccc2cc(C(=O)Nc3ccc(Cl)cc3)sc(=O)c2c1OC 7.43%, COc1ccc2cc(C(=O)Nc3ccc(F)cc3)sc(=O)c2c1OC 0.7%, O=C(Nc1ccccc1)c1cc2ccccc2c(=O)s1 -4.83%, O=C(NCCO)c1cc2ccccc2c(=O)s1 6.83%, CCN1C(=O)[C@H]2[C@H]3CN=C(SCc4ccc(C(=O)OC)cc4)N3[C@@](Cc3ccccc3)(C(=O)OC)[C@H]2C1=O 11.1%, COC(=O)C(Cc1c[nH]c2ccccc12)NC(=O)c1cccc(S(=O)(=O)N2CCCCC2)c1 (stereo not drawn) 2.63%, CCOC(=O)c1ccc(NC(=O)C(=O)NCC2(c3ccc(OC)cc3)CCOCC2)cc1 15.5%, CC(C(=O)Nc1ccc(Cl)cc1)N1C(=O)NC2(CCCC2)C1=O (stereo not drawn) 3.21%, CCN(CC(=O)NCc1ccc(F)cc1)C(=O)CN1CCN(c2cc(Cl)ccc2C)CC1 4.22%, CCN(CC)c1ccc(C=Nc2ccc(N(C)C)cc2)c(O)c1 19.7%, Cc1ccc(N=Cc2ccc(O)cc2O)cc1F 2.37%, Oc1ccc(N=Nc2cccc(Cl)c2)cc1C=Nc1ccc(N2CCOCC2)cc1 7.02%, Cc1cc(O)c(C=Nc2ccc(N3CCOCC3)cc2)c(C)c1Cl 24.8%, COc1ccc(N=Cc2ccccc2O)cc1 7.18%, CCOc1ccc(N=Cc2ccccc2O)cc1 4.12%, O=[N+]([O-])c1cc(Br)c(O)c(C=Nc2ccc(N3CCOCC3)cc2)c1 54.6%, Cn1c(O)c(C=Nc2ccc(N3CCOCC3)cc2)c(=O)n(C)c1=S 10.4%, CS(=O)(=O)c1ccc(Cl)c(NC(=O)COC(=O)CNC(=O)c2ccccc2)c1 6.09%, O=C(Cc1cccc(F)c1)Nc1ccc2c(c1)CCC2 6.98%, C=C(c1ccccc1Cl)[n+]1ccccc1 -11.7%, N#CCCN(Cc1cccnc1)C(=S)NC(=O)c1ccco1 5.92%, O=C(OCC(=O)N1CCCC1)c1c(Cl)ccc(Cl)c1Cl -3.47%, Cc1nc(C(=O)N(C)C)nn1-c1cc(Cl)ccc1Cl 9.33%, Cc1ccc(-n2c(C(C)C)nc3oc4ccccc4c(=O)c3c2=O)cc1 0.93%, Oc1ccc(Br)cc1C=Nc1ccc(Cl)cc1 8.07%, Oc1ccc(Br)cc1/C=N/N1CCCCC1 6.18%, Cc1cc(C)cc(NC(=O)c2cccc(NC(=O)c3ccco3)c2)c1 -0.13%, O=C(Nc1cccc(NC(=O)c2ccco2)c1)c1cccc(Br)c1 7.43%, COc1ccccc1NC(=O)c1oc2ccccc2c1NC(=O)C1CC1 1.66%, CCn1c(=O)c(C(=O)CN(C)Cc2ccc(F)cc2)c(N)n(Cc2ccccc2)c1=O 5.49%, CCOc1ccc(CN(C)CC(=O)c2c(N)n(Cc3ccccc3)c(=O)n(CC)c2=O)cc1OC 5.23%, Cc1cccc(NC(=O)c2nc[nH]c2C(=O)N[C@@H](CC(C)C)C(=O)OCc2ccccc2)c1 5.96%, Cc1cc(C)cc(NC(=S)N2CCC(C(=O)c3ccc(F)cc3)CC2)c1 -15.2%, CC(C)CN(C(=O)c1cc2ccccc2o1)c1c(N)n(CC(C)C)c(=O)[nH]c1=O 7.89%, Cc1nn(-c2ccccc2)c(C)c1NC(=O)COC(=O)CCOc1ccccc1 2.57%, Cc1ccc(N/C=C2\CCCCC2=O)c(C)c1 5.15%, CC(=O)Nc1ccc(N/C=C2/CCCC2=O)cc1 14.8%, CCC(CC)C(=O)Nc1ccc(Nc2ccccc2)cc1 28%, CCCCC(CC)C(=O)Nc1ccc(Nc2ccccc2)cc1 (stereo not drawn) 22.3%, c1ccc(Nc2ccccc2)cc1 3.58%, COCC(=O)Nc1ccc(Nc2ccccc2)cc1 15.4%, O=C(O)CCC(NS(=O)(=O)c1ccc(N2CCCC2=O)cc1)C(=O)O (stereo not drawn) -1.24%, CCOc1ccc(S(=O)(=O)N2CCN(C(=O)c3cc(-c4ccccc4)nn3-c3ccccc3)CC2)cc1 6.52%, CNC(=O)C(=O)Nc1ccc2c(c1)N(S(=O)(=O)c1cccs1)CCC2 4.61%, CN(CCCC1CCCC1)C(=O)c1cc(COc2c(F)cccc2F)on1 7.43%, CCOc1cc(/C=C/c2cccc[n+]2C)ccc1OCC(=O)Nc1ccc(C)cc1 7.44%, C[n+]1ccccc1/C=C/c1ccc(F)c(F)c1 9.42%, Cc1ccc(CS(=O)Cc2ccc(C(=O)N3CCN(c4ccccn4)CC3)o2)cc1 (stereo not drawn) 9.12%, COc1cc2[nH]ccc(=O)c2cc1OC 1.14%, COc1ccc2cc[nH]c2c1 6.12%, Nc1[nH][nH]c(=O)c1N=Nc1ccc2c(c1)OCO2 19.5%, Nc1n[nH]c(N)c1N=Nc1ccc(F)cc1 12.4%, Cc1ccccc1-n1c(SCC(=O)c2c(N)n(C3CC3)c(=O)[nH]c2=O)nnc1N1CCOCC1 4.29%, CCCC(C1=C(O)CC(C)(C)CC1=O)C1C(=O)CC(C)(C)CC1=O (stereo not drawn) 8.39%, CC1(C)CC(=O)C(C(C2=C(O)CC(C)(C)CC2=O)c2ccc([N+](=O)[O-])cc2)C(=O)C1 (stereo not drawn) 10.9%, CC1(C)CC(=O)C(C(C2=C(O)CC(C)(C)CC2=O)c2cccc(O)c2)C(=O)C1 (stereo not drawn) 7.97%, CC1(C)CC(=O)C(C(C2=C(O)CC(C)(C)CC2=O)c2ccc(Cl)c([N+](=O)[O-])c2)C(=O)C1 (stereo not drawn) -0.37%, CC1(C)CC(=O)C(C(C2=C(O)CC(C)(C)CC2=O)c2ccco2)C(=O)C1 (stereo not drawn) 29%, CC1(C)CC(=O)C(Br)=C(O)C1 -4.56%, COc1cccc(C(C2=C(O)CC(C)(C)CC2=O)C2C(=O)CC(C)(C)CC2=O)c1 (stereo not drawn) -5.78%, CC1(C)CC(=O)C(C(C2=C(O)CC(C)(C)CC2=O)c2cccnc2)C(=O)C1 (stereo not drawn) 12%
